CYP2C9 activ: human CYP2C9 activators, primary screen, biochemical, luminescence; Cytochrome P450 2C9 (Homo sapiens), P11712; recombinant CYP2C9, luciferin-H conversion; hits give high values; factor 1 = untreated enzyme, 0 = blocked; activation factor at 5 µM; 96,000 compounds, 1.4% hits; AID 1024, 2008;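 active means activation factor of 2 or more for CYP2C9 at a 5 µM dose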
Target sequence (P11712 whole entry, looked up): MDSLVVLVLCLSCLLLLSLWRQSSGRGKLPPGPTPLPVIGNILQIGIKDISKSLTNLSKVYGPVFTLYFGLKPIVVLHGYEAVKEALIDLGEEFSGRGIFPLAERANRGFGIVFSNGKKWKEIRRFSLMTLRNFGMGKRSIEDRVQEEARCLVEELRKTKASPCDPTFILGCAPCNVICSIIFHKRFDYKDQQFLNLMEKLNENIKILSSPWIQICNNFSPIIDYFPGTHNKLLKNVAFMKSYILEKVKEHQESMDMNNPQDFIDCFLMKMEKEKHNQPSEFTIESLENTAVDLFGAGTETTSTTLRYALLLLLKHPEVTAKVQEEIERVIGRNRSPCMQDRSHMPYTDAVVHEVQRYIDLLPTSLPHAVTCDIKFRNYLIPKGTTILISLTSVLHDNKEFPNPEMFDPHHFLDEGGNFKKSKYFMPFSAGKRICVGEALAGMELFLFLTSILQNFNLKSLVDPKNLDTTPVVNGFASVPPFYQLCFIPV
CYP2C19 inh: blockers of cytochrome P450 2C19 activity – biochemical, luminescence, ADME assay, primary screen | P33261 | CYP2C19 Supersomes, luciferin-H EGE luminescence, 30 min | inhibition, % at 5 µM | 96,000 compounds, 21% hits | AID 778, 2007;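 active means CYP2C19 inhibition above a set limit at 5 µM in the primary screen, cut at about 50% in these data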
CYP2C19 activ: human CYP2C19 activators, primary screen, biochemical, luminescence; AID 1025, 2008; activation factor at 5 µM; recombinant CYP2C19, luciferin-H EGE luminescence; hits give high values; 0 = fully inhibited enzyme, 1 = untreated enzyme; 96,000 tested, under 10 active;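 active means activation factor of at least 2 at 5 µM in the primary screen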
Cav32 inh: Cav3.2 calcium influx blockers – cell-based, Fluo-4 calcium fluorescence, FDSS, MLSMR library, primary screen. Cav3.2-expressing cells; hits give low values. B-score at 10 µM. 100,000 compounds, 4% hits. AID 449739, 2010;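 active means single-dose well whose peak fluorescence ratio is a statistical outlier from its plate by either plate-standardised score or position-corrected B-score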
CYP2C9 inh: blockers of cytochrome P450 2C9 activity – biochemical, luminescence, ADME assay, primary screen; P11712; CYP2C9 Supersomes, luciferin-H conversion; inhibition, % at 5 µM; 96,000 compounds, 20% hits; AID 777, 2007;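 active means blocking of liver enzyme CYP2C9 beyond about 50% at 5 µM, limit read from the data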
Numbers stand for hits; – = inactive; · = no result given. In the library only some 27% were active in any assay of this set; here they are far more common.

SMILES	CYP2C9 activ	CYP2C19 inh	CYP2C19 activ	Cav32 inh	CYP2C9 inh
Cc1ccc(/C=C(/NC(=O)c2ccccc2)C(=O)NCCc2c[nH]c3ccccc23)o1	–	–	–	–	–
CC(=NCCN1CCNCC1)C1=C(O)CC(C)(C)CC1=O	–	–	–	–	–
CN1CC2=Cc3ccccc3OC23Oc2ccccc2C=C3C1	–	54	–	–	58
Cc1cccc(N(CC(=O)Nc2ccc(CC#N)cc2)S(C)(=O)=O)c1	–	–	–	–	–
CC1(C)OC(=O)N(Cc2ccco2)C1(C)O (stereo not drawn)	–	–	–	–	–
O=C(Nc1nnc(-c2cccs2)o1)c1cccc(C(F)(F)F)c1	–	–	–	·	59.3
Cc1nc(N2CCN(S(=O)(=O)c3cccc4nonc34)CC2)c2c3c(sc2n1)CCCC3	–	–	–	–	–
CCC(Sc1nc2ccccc2c(=O)n1CC1CCCO1)C(=O)NCc1cccnc1 (stereo not drawn)	–	–	–	–	76
Cc1cc(C(=O)N2CCC(Cc3ccccc3)CC2)ccc1[N+](=O)[O-]	–	78	–	–	–
O=C(Nc1cccc(Cl)c1)N(CCCN1CCOCC1)Cc1ccccc1F	–	–	–	–	65.0
C#CCNC(=O)C1=C[C@H](c2ccc(C(F)(F)F)cc2)C[C@H](OCc2ccc(CO)cc2)O1	·	·	·	–	·
O=C(OCc1c(F)cccc1Cl)c1cnccn1	–	–	–	·	–
O=C(c1cc2nc(-c3cccs3)cc(C(F)(F)Cl)n2n1)N1CCCc2ccccc21	–	–	–	–	89.3
O=S(=O)(c1ccccc1)c1nc(-c2cccs2)oc1NCCCn1ccnc1	–	97.6	–	–	91.7
CCc1ccc(NC(=O)CCNS(=O)(=O)c2cccc3nsnc23)cc1	–	51	–	–	–
Cc1oc2cc3oc(=O)c4c(c3cc2c1C)CCC4	–	63	–	–	–
CN1CCN(c2ncccc2S(=O)(=O)N2CCCCC2)CC1	·	·	·	–	·
CCN(CC)S(=O)(=O)c1ccc(N2CCOCC2)c(NC(=O)C(=O)c2c(-c3ccccc3)cc3ccccn23)c1	–	–	–	–	86
Cc1cc(C)c2[nH]c(=O)c(C(c3nnnn3C(C)(C)C)N(Cc3ccco3)CC3CCCO3)cc2c1 (stereo not drawn)	–	–	–	–	–
Cn1c(Cc2ccccc2)nnc1SCC(=O)N1CCCCC1	·	·	·	–	·
CC(C)(C)NC(=O)Cn1cc(C#N)c2cc(Br)ccc21	–	88	–	–	–
Cc1cccc(N2CCN(c3cccc(C)c3)C2c2cccnc2)c1	–	–	–	-4.8	–
Cc1cc(C)nc(SCC(=O)Nn2cnnc2)n1	–	–	–	–	–
CCOC(=O)C1CCCN(C(=O)c2ccc(OC(C)=O)cc2)C1 (stereo not drawn)	–	–	–	–	–
Cc1nn(-c2nc3ccccc3s2)c(N)c1Sc1ccc(F)cc1	–	–	–	–	84.7
SMILES	CYP2C9 activ	CYP2C19 inh	CYP2C19 activ	Cav32 inh	CYP2C9 inh
NC(=O)c1ccsc1NC(=O)COC(=O)c1ccccc1NCc1ccco1	–	74	–	–	90
CCc1ccc(N(C(=O)CNC(=O)c2cccs2)C(C(=O)NC(C)(C)C)c2cc(OC)c(OC)c(OC)c2)cc1 (stereo not drawn)	–	–	–	–	–
CCCCn1nc(C(=O)N[C@@H](CCSC)c2nc3ccccc3[nH]2)c2ccccc2c1=O	–	62	–	–	90
CCOc1ccccc1OCC(=O)NCc1ccco1	–	65	–	–	–
Cc1ccc(S(=O)(=O)NCCOc2nc(N3CCOCC3)nc(N3CCOCC3)n2)cc1	–	–	–	–	–
Nc1c(Cl)cc(-c2csc(N3CCCC3c3nc4cc(Cl)c(N5CCCCC5)cc4n3CCOCCO)n2)cc1Cl (stereo not drawn)	·	·	·	–	·
ClC(Br)=C(n1cnc2ccccc21)n1cnc2ccccc21	–	75.2	–	·	88.1
Cc1ccc(-c2nc3cc(NC(=O)C(C)C)ccc3o2)cc1	–	–	–	–	–
O=C1OCCC1Sc1nc2ccccc2n1Cc1ccccc1 (stereo not drawn)	–	82	–	–	55
COc1ccc(OC)c(C2CC(=O)N3CN(c4ccccc4F)CSC3=C2C#N)c1 (stereo not drawn)	–	–	–	–	89
CC1(C)Oc2ccc(C(=O)NC3CCCC3)cc2N(CC(=O)NC2CCCCC2)C1=O	–	–	–	–	81.6
CCOC(=O)c1[nH]c(C)c(C(=O)Nc2ccc(Cl)cc2)c1C	–	–	–	–	–
Cc1cc(C)cc(N(CC(=O)NCc2ccc3c(c2)OCO3)C(=O)CCC(=O)Nc2ccccn2)c1	–	58	–	-6.1	–
CCc1nnc(SCc2cn3c(C)cc(C)nc3n2)n1N	–	–	–	–	–
CCC(Oc1ccccc1)C(=O)N1CC(C)CC(C)C1 (stereo not drawn)	–	50.9	–	–	–
CC(C)(C)NC(=O)CN(C(=O)CNC(=O)c1cccs1)c1ccc2c(c1)OCCO2	–	–	–	–	80
O=C(CSc1nc2ccccc2[nH]1)Nc1ccccc1F	–	64	–	–	84
Cc1ccc(CN2C(=O)[C@H]3Cc4c([nH]c5ccccc45)C(C)(C)N3C2=O)cc1	·	·	·	–	·
CCC1ON(c2ccccc2)C2c3nc4ccccc4n3CC12 (stereo not drawn)	·	·	·	–	·
COC(=O)C1=C(C)N(CCCC(=O)O)C(=O)NC1c1cccc(Cl)c1Cl (stereo not drawn)	·	·	·	–	·
COc1ccc2c(c1)CCc1c(C(=O)N3CCOCC3)noc1-2	–	–	–	–	–
CCc1cccc(CC)c1NC(=O)C1SC(=Nc2ccccc2C)C(c2nc3ccccc3s2)=C1N (stereo not drawn)	–	–	–	·	–
Cc1nc2nc3c(cn2n1)C(=O)CCC3	–	–	–	·	–
O=C(O)C1=C[C@H](c2ccc(Br)cc2)C[C@H](OCc2ccc(CO)cc2)O1	·	·	·	–	·
CCc1nn2c(=O)cc(N3CCN(c4cc(C)nc5ccccc45)CC3)nc2s1	–	–	–	–	–
SMILES	CYP2C9 activ	CYP2C19 inh	CYP2C19 activ	Cav32 inh	CYP2C9 inh
CN(C)S(=O)(=O)N(CC(=O)Nc1ccccc1C(F)(F)F)c1ccccc1	–	88	–	–	–
Cn1c(N2CCC(C(N)=O)CC2)nc2c1c(=O)n(Cc1cccc(Br)c1)c(=O)n2C	–	–	–	–	–
O=C(O)CSc1nnc(-c2ccc3c(c2)OCO3)o1	–	–	–	–	–
O=C(CCNS(=O)(=O)c1cccc2nsnc12)N1CC(=O)N(CCc2ccccc2)C(=O)C1	–	–	–	·	–
COC(=O)c1c(NC(=O)CSc2nnc(Cn3nnc4ccccc43)n2C)sc(C)c1C	–	–	–	–	–
Cc1ccc(S(=O)(=O)/C(C#N)=C/c2c(N3CCN(C)CC3)nc3c(C)cccn3c2=O)cc1	–	–	–	–	85.0
CCCC/C(O)=C1\C(=O)CC(C)(C)CC1=Nc1ccccc1OC	–	93.2	–	–	90.3

Compound activity as filed in PubChem BioAssay.
